# Screens: PubChem, National Center for Advancing Translational Sciences (NCATS)
# RORgamma inh: ROR gamma (mouse) transcription inhibition; AID 2551; Drosophila S2 Gal4-RORgamma UAS-luciferase reporter, 20 h; Potency, µM (top dose mostly 53.6 µM), for the others: top-dose activity change, negative = inhibition, most hits filed as inhibitors; P51450; hit rate 5.4% among 310,000; also: % is scaled to controls: 0 for no effect and ±100 for the full control effect; nearly all actives have a fitted effect of over 60% in size
#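 Drosophila S2 cells stably expressing Gal4-DBD/mouse RORγ fusion under metallothionein promoter plus UAS-luciferase; compound 1 h, then 700 uM CuSO4 induction for 20 h at ambient temperature; inhibition read as reduced luminescence.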
# VP16 counter: counter-screen for ROR gamma inhibitors: Gal4-VP16 reporter; Drosophila S2 Gal4-VP16 UAS-luciferase, luminescence, 20 h; Potency, µM (doses to about 53.6 µM), for inactives: at the highest dose activity, negative = inhibition, actives largely listed as inhibitors; hit rate 3.5% among 310,000;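 also: Gal4-VP16 expression switched on by copper sulfate through the metallothionein promoter; % is scaled to controls: 0 for no effect and ±100 for the full control effect; nearly all actives have a fitted effect of over 50% in size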
# Sfp inh: blocks B. subtilis Sfp PPTase activity. Potency, µM, for inactives: largest response in the series, negative = inhibition, usual class: inhibitors. Biochemical Sfp PPTase activity, qHTS. AID 1490. hit rate 3.5% among 310,000;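 also: the enzyme is Sfp with the accession as filed and its product quenches rhodamine fluorescence; 0% = enzyme reaction without inhibitor and -100% = no enzyme wells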
#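 Buffer: 50 mM Hepes-Na pH 7.6, 10 mM MgCl2, 0.01% Nonidet P-40, 0.01% BSA. Enzyme 15 nM, pre-exposed to compound 15 min; substrates then added and fluorescence change tracked over 30 min.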
# PINK1 modulator: modulators of PINK1 expression; PINK1 immunofluorescence, high-content cytometry, 24 h; Potency, µM (titrated, usually from 76.6 µM), for the others: top-dose activation (PINK1 increase), most hits filed as activators; hit rate 0.2% among 410,000; AID 624263; active = well fitted activation curve with a large enough effect; inconclusive = small, poorly fitted or top-dose-only effect; cell line not stated here; also: % of control where 0% means no effect; nearly all actives have a fitted effect of over 65% in size
#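 Stable cell line, 250 cells/well, 12 h attachment; compounds pinned at 5 concentrations, 24 h; CCCP control. Fixed with nuclear dye, primary antibodies 12 h at 10 degrees C, secondary plus cell stain; laser-scanning cytometer read.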
# Epigenetic reg: epigenetic control regulation, reporter derepression. hit rate 0.2% among 280,000. murine LDR cells, GFP reporter derepression, 30 h. Potency, µM (series often up to 53.9 µM), inactives show top-dose GFP activation, hits mostly activators; also: % of control where 0% means no effect; nearly all actives have a fitted effect of over 60% in size
#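 Derepression of a silenced CMV-GFP reporter in murine LDR cells is scored by enumerating GFP-positive cells with a laser-scanning microplate cytometer after 30 hours of treatment at 37 C.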
# ClpP mod: qHTS Assay for Activators of ClpP; purified B. subtilis ClpP, FRET peptide cleavage, 20 min; ATP-dependent Clp protease proteolytic subunit (Bacillus subtilis (strain 168)), P80244; Potency, µM (top dose mostly 57.5 µM), without a hit: at the highest dose activity change, negative = active; hit rate 1.9% among 340,000; active = well fitted falling curve with a large enough effect; inconclusive = small, poorly fitted or top-dose-only effect; inactive = no such curve, though single readings can be large or run the other way; also: the source files actives as falling curves though it sought activators and does not explain the sign; nearly all actives have a fitted effect of over 65% in size
# Target sequence (P80244 whole entry, looked up): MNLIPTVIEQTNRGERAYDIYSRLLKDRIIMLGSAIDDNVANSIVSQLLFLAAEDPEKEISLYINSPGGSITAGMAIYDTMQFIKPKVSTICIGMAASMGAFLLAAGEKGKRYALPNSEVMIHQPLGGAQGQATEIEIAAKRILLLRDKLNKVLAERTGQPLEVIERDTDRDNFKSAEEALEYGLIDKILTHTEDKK
#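 ClpP 10 microg/mL final, pH 8 Tris/KCl buffer with BSA, glycerol, Tween-20; compound pinned in; FRET-FV substrate; RT 20 min; Ex320/Em430; ΔFRET vs ADEP 5.8 microM, DMSO, no enzyme.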
# Numbers without * were called inactive; ? = inconclusive; . = not tested or not shown; [ ] = remark or other dose. Only some compounds are listed: those with a hit (about 8.1% of all), similar ones and a draw of the others. Unless noted, calls follow the shape of the dose curve; as a rule, active = well fitted curve in the direction sought with a large enough effect; inconclusive = small, poorly fitted or top-dose-only effect, or another doubt; inactive = no such curve, though single readings can be large; an effect the other way counts as inactive or inconclusive. Potency is read from the fitted curve at half-maximal effect.
SMILES,RORgamma inh,VP16 counter,Sfp inh,PINK1 modulator,Epigenetic reg,ClpP mod
Cc1cc([C@@H]2CCCN2C)on1,13.1%,3.4%,0.1%,.,.,.
NCC(N)C(=O)c1ccccc1 (stereo unspecified),-23.6%,3.5%,-3.0%,-1.1%,-2.2%,.
O=Cc1cn(Cc2ccccc2F)c2ccccc12,2µM*,-14.5%[10 µM],?,-1.8%,-0.1%,.
C=CCN1CCC23c4c5ccc(O)c4OC2/C(=N/N=C2\CCC4(O)C6Cc7ccc(O)c8c7C4(CCN6CC=C)C2O8)CCC3(O)C1C5 (stereo unspecified),.,.,-9.1%,.,0.0%,.
Cc1ccc(-c2nnc(Nc3ccc(OC(F)(F)Cl)cc3)c3ccccc23)cc1S(=O)(=O)NC(C)(C)CO,.,.,.,-0.1%,4.3%,?
O=C(CN1CCCCC1)NCC(=O)Nc1ccc(Br)cc1C(=O)c1ccccc1,20.7%,-7.0%,3.4%,-2.4%,-1.2%,-1.5%
CCOCCCn1c(N)c(C(=O)Nc2sc3c(c2C(=O)OC)CCCC3)c2nc3ccccc3nc21,?,11.2µM*,?,5.8%[38.3 µM],4.8%,4.9%
O=c1cc(CN2CC=C(c3ccccc3)CC2)c2c(ccc3ccccc32)o1,5.62µM*,-6.4%,14.1%,-0.7%,0.0%,.
O=C(COC(=O)c1ccc(O)cc1)Nc1ccc(Cl)cc1C(=O)c1ccccc1,17.9%,?,-7.7%,23.2%,0.0%,.
CC(=O)C(Sc1ncnc2c1nnn2-c1ccc(F)cc1)C(=O)N(C)C (stereo unspecified),10.9%,-2.4%,10µM*,-0.7%,12.9%,3.3%
CCCCOC(=O)c1ccccc1N,35.4%,-9.3%,.,3.7%,.,4.1%
NC(=O)c1ncn([C@H]2O[C@@H](CO)[C@@H](O)[C@@H]2O)n1,0.2%[16.9 µM],1.0%[17 µM],22.2%,.,0.0%[16.9 µM],.
Cc1ccc(/C=C2\C(=O)NC(=S)N(c3ccc(F)cc3)C2=O)o1,?,0.2%,44.7µM*,-0.3%,.,-2.4%
O=C(O)CCn1cc(C=C2C(=O)NC(=S)NC2=O)c(-c2ccccc2)n1,-3.0%,-14.5%,14.1µM*,0.8%,-3.1%,.
CCOC(=O)c1cccc(NS(=O)(=O)c2ccc(NC(C)=O)cc2)c1,?,5.01µM*,-21.8%,.,-2.2%,4.7%
CCCC1(CCC)C(=O)NC(=NCc2ccccc2)NC1=O,0.7%,-3.2%,-6.7%,?,8.1%,1.5%
O=C1CCCC2[C@@H]3CCCN4CCC[C@@H](CN12)C34 (stereo partly specified),-13.6%,-14.7%,-12.3%,.,?,.
Cc1ccc(C(=O)Nc2nc3ccccc3[nH]2)cc1,2.51µM*,3.55µM*,16.0%,5.4%,.,.
CCC1COC(Cn2cncn2)(c2ccc(Cl)cc2Cl)O1 (stereo unspecified),-26.8%,0.1%,-22.6%,.,.,.
CSC[C@H](NC(=O)COc1cc2c(c3oc(=O)c(C)c(C)c13)CCC(C)(C)O2)C(=O)O,13.6%,-7.7%,14.7%,-2.7%,.,28.2µM*
S=C(S)N1CCNCC1,5.8%,-3.4%,?,.,.,.
COC(=O)C(O)(c1ccc(NC(=S)NC(=O)c2ccc(Cl)cc2Cl)cc1)C(F)(F)F (stereo unspecified),5.01µM*,?,3.6%,9.8%,1.0%,-0.9%
O=C(c1ccc2c(c1)OCO2)C1CCCN(Cc2c(F)cccc2Cl)C1 (stereo unspecified),4.2%,2.5%,-4.1%,1.8%,.,-3.4%
Cc1ccc(N2C(=O)NC(=O)/C(=C\c3ccc([N+](=O)[O-])o3)C2=O)cc1,22.8%,5.6%,?,.,4.5%,.
COc1ccc(-[n+]2c(-c3ccccc3)cc(-c3ccccc3)cc2-c2ccccc2)cc1,.,.,.,15.8µM*,.,-0.8%
COC(=O)[C@@H]1C[C@H]2CC[C@H](O)C[C@H]2N1CC1CC1,4.7%,9.9%,1.8%,.,-0.5%,.
O=C1NC(=O)N(Cc2ccco2)C(=O)/C1=C\c1cccn1CCOc1ccc(Cl)cc1,-11.9%,?,44.7µM*,-3.3%,5.7%,1.8%
CC/C=C\C/C=C\C/C=C\C/C=C\C/C=C\CCCC(=O)NCCO,2.6%,-1.8%,-6.1%,.,2.0%,.
